Experiment: qHTS profiling of the MIPE4 collection as inhibitors of Plasmodium falciparum (DD2) proliferation (AID 743345)
Conditions: P. falciparum Dd2 in erythrocytes, SYBR Green DNA, 72 h; at 28.5 µM (top of the series) unless noted
How it was run: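 Parasite DNA was quantified by SYBR Green I fluorescence (ex 485, em 535 nm) after overnight lysis in saponin/Triton buffer at room temperature. Cultures at 0.3% parasitemia and 2.5% hematocrit were first exposed to compound for 72 h at 37 C; signals were normalised to artemisinin (0.29 uM) and vehicle wells.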
Molecule O=C(Nc1cccc(Br)c1)c1cccc(S(=O)(=O)N2CCCCCC2)c1 has a parasite growth remaining, % of DMSO control (lower = more inhibition) of 51.8%.
Work on CCCCCCCCCCCC1=C(O)C(=O)C=C(O)C1=O yielded a parasite growth remaining, % of DMSO control (lower = more inhibition) of 63.9%.
Work on Cc1c(O)cccc1C(=O)N[C@@H](CSc1ccccc1)[C@H](O)CN1C[C@H]2CCCC[C@@H]2C[C@@H]1C(=O)NC(C)(C)C yielded a parasite growth remaining, % of DMSO control (lower = more inhibition) of 36%.
Molecule CNC(=O)c1ccc2cc(C3(O)CCn4cncc43)ccc2c1 (configuration not stated) has a parasite growth remaining, % of DMSO control (lower = more inhibition) of 86.6%.
In the case of Cc1cccc(Nc2nc(-c3ccncc3)cs2)c1, the parasite growth remaining, % of DMSO control (lower = more inhibition) is reported as 71%.
Work on CC(C)C(C)C=CC(C)C1CCC2C3=CC=C4CC(O)CCC4(C)C3CCC21C (configuration not stated) yielded a parasite growth remaining, % of DMSO control (lower = more inhibition) of 102%.
Work on O=C1NC(=O)C(=Cc2ccc3nccnc3c2)S1 yielded a parasite growth remaining, % of DMSO control (lower = more inhibition) of 92.6% [at 9.64 µM].
Molecule Cc1nnc(C(C)C)n1C1C[C@H]2CC[C@@H](C1)N2CC[C@H](NC(=O)C1CCC(F)(F)CC1)c1ccccc1 (some centres not stated) has a parasite growth remaining, % of DMSO control (lower = more inhibition) of 100%.
For O=c1ccn([C@@H]2O[C@H](CO)[C@H](O)[C@H]2O)c(=O)[nH]1, the parasite growth remaining, % of DMSO control (lower = more inhibition) was 90.5%.
Work on C[C@]12CC[C@@H]3c4ccc(O)cc4C[C@@H](CCCCCCCCCS(=O)CCCC(F)(F)C(F)(F)F)[C@H]3[C@H]1CC[C@H]2O (some centres not stated) yielded a parasite growth remaining, % of DMSO control (lower = more inhibition) of 8.45%.
O=C1NC(=O)C(=Cc2cccc(C(F)(F)F)c2)S1 showed a parasite growth remaining, % of DMSO control (lower = more inhibition) of 93.5%.
O=c1cc(-c2ccccc2)oc2cc(O)cc(O)c12 showed a parasite growth remaining, % of DMSO control (lower = more inhibition) of 89.3%.
COC[C@@H](c1ccc(C(F)(F)F)cc1)N1CCN(C2(C)CCN(C(=O)c3c(C)ncnc3C)CC2)C[C@H]1C gave a parasite growth remaining, % of DMSO control (lower = more inhibition) of 84.7%.
Work on COc1cccc([C@@H](C)NCCCc2ccccc2Cl)c1 yielded a parasite growth remaining, % of DMSO control (lower = more inhibition) of 78.7%.
Work on CN(C)CCC=C1c2ccccc2COc2ccc(CC(=O)O)cc21 yielded a parasite growth remaining, % of DMSO control (lower = more inhibition) of 91.8%.
Molecule NC(=O)c1ccc2nc(-c3ccc(Oc4ccc(Cl)cc4)cc3)[nH]c2c1 has a parasite growth remaining, % of DMSO control (lower = more inhibition) of 76.9%.
Molecule COc1cc(N2CCC(N3CCN(C)CC3)CC2)ccc1Nc1ncnc(Nc2ccccc2S(=O)(=O)C(C)C)n1 has a parasite growth remaining, % of DMSO control (lower = more inhibition) of 8.1%.
Molecule O=C1c2ccccc2-[n+]2ccc3c([nH]c4ccccc43)c21 has a parasite growth remaining, % of DMSO control (lower = more inhibition) of 7.19%.
Molecule COc1ccc2c3c1OC1C[C@@H](O)C=C[C@@]31CCN(C)C2 (some centres not stated) has a parasite growth remaining, % of DMSO control (lower = more inhibition) of 100%.
For CO[C@H]1C[C@@H]2CC[C@@H](C)[C@@](O)(O2)C(=O)C(=O)N2CCCC[C@@H]2C(=O)O[C@H]([C@H](C)C[C@@H]2CC[C@H](OP(C)(C)=O)[C@H](OC)C2)CC(=O)[C@H](C)C=C(C)[C@@H](O)[C@@H](OC)C(=O)[C@H](C)C[C@H](C)C=CC=CC=C1C, the parasite growth remaining, % of DMSO control (lower = more inhibition) was 6.6%.
Work on O=C(Nc1c(Cl)cncc1Cl)c1ccc(OC(F)F)c(OCC2CC2)c1 yielded a parasite growth remaining, % of DMSO control (lower = more inhibition) of 100%.
CC(C)(C)OC(=O)N[C@H]1CCCCCC=C[C@@H]2C[C@@]2(C(=O)NS(=O)(=O)C2CC2)NC(=O)[C@@H]2C[C@@H](OC(=O)N3Cc4cccc(F)c4C3)CN2C1=O showed a parasite growth remaining, % of DMSO control (lower = more inhibition) of 40.6%.
CC(=NNC(=S)N1CCC1)c1ccccn1 showed a parasite growth remaining, % of DMSO control (lower = more inhibition) of 5.88%.
O=C(O)c1ccccc1C(=O)Nc1ccc(-c2ccccc2)cc1 showed a parasite growth remaining, % of DMSO control (lower = more inhibition) of 104%.
In the case of CN(C[C@@H]1COCCO1)S(=O)(=O)Nc1ccc2ccc3ncc(-c4cnn(C)c4)cc3c(=O)c2c1, the parasite growth remaining, % of DMSO control (lower = more inhibition) is reported as 47.9%.
Molecule O=C(OCC#CCSc1nnc(-c2cccc3ccccc23)o1)c1cc2ccccc2s1 has a parasite growth remaining, % of DMSO control (lower = more inhibition) of 83%.
NC[C@@H]1O[C@@H](O[C@H]2[C@@H](O)[C@H](O[C@@H]3[C@@H](O)[C@@H](N)C[C@H](N)[C@H]3O[C@H]3O[C@H](CN)[C@@H](O)[C@@H](O)[C@H]3N)O[C@H]2CO)[C@H](N)[C@@H](O)[C@@H]1O showed a parasite growth remaining, % of DMSO control (lower = more inhibition) of 92.7%.
Cc1nc(N)sc1-c1ccnc(Nc2ccc(N3CCOCC3)cc2)n1 gave a parasite growth remaining, % of DMSO control (lower = more inhibition) of 9.15%.
Oc1ccc(C2CCN(c3ccnc4ccccc34)CC2)cc1O gave a parasite growth remaining, % of DMSO control (lower = more inhibition) of 13.2%.
In the case of CC1(C)O[C@H]2C[C@@H]3[C@H]4CCC5=CC(=O)C=C[C@]5(C)[C@@]4(F)[C@@H](O)C[C@]3(C)[C@]2(C(=O)CO)O1, the parasite growth remaining, % of DMSO control (lower = more inhibition) is reported as 92.5%.
For O=C(NC1CCOCC1)c1ccc(-c2cc(-c3cn[nH]c3-c3ccccn3)ccn2)cc1, the parasite growth remaining, % of DMSO control (lower = more inhibition) was 82.7%.
Work on N#CC1(c2ccc(NC(=O)c3cccnc3NCc3ccncc3)cc2)CCCC1 yielded a parasite growth remaining, % of DMSO control (lower = more inhibition) of 72.9%.
